Measurements: ChEMBL document CHEMBL4513146, “CO-ADD screening of Karazin Kharkiv National University (Ukraine) compounds”
Measured potencies and affinities stand elsewhere.

Key:
Klebsiella pneumoniae = conditions: Concentration 32 ug.mL-1;; ASSAY_TEST Inhibition of Bacterial Growth; detection method Absorption (OD600); MEDIA CAMHB; plate type 384well; NBS; CORNING #3640; time 18 hr
Candida albicans = conditions: Concentration 32 ug.mL-1; ASSAY_TEST Inhibition of Fungal Growth; detection method Absorption (OD530)
Cryptococcus neoformans = conditions: Concentration 32 ug.mL-1; ASSAY_TEST Inhibition of Fungal Growth; detection method Resazurin; Absorption (OD600-OD570); plate type 384well; NBS; CORNING #3640

Structure (SMILES) | Inhibition (Klebsiella pneumoniae) [%] | Inhibition (Candida albicans) [%] | Inhibition (Cryptococcus neoformans) [%]
COc1cccc(Oc2nccn3c(=O)n(CC(=O)Nc4ccc(OC)c(OC)c4)nc23)c1 | 7.97 | 1.42 | -6.14
NC(=O)CSc1nnc2c(=O)n(-c3ccccc3)ccn12 | 15.37 | 2.06 | -20.31
CCc1ccccc1Sc1nccn2c(=O)n(CC(=O)Nc3cc(C)ccc3C)nc12 | 13.72 | 1.62 | -13.69
Cc1cccc(NC(=O)Cn2c(=O)c3nnc(C(C)C)n3c3ccccc32)c1 | 2.46 | 0.3 | -17.48
CSc1cccc(NC(=O)Cn2nc3ccc(C(=O)NCc4ccccc4)cn3c2=O)c1 | 7.41 | 7.13 | -20.24
CC(=O)c1cccc(NC(=O)Cn2nc3c(N4CCN(c5ccccc5C)CC4)nccn3c2=O)c1 | 15.26 | 5.86 | -6.16
O=c1c2sccc2n2c(=O)n(Cc3cccc(C(F)(F)F)c3)nc2n1Cc1cccs1 | 15.22 | 35.9 | -33.79
CCCCn1c(=O)c2sccc2n2c(=O)n(CC(=O)NC(C)CC)nc12 (centres undefined) | -2.58 | 3.27 | -15.7
Cc1ccc(-c2ccc3nn(Cc4ccc(N5CCCC5=O)cc4)c(=O)n3n2)cc1 | 8.04 | 1.53 | -7.16
O=C(CSc1nnc2c3cc(-c4ccccc4)nn3ccn12)NCc1ccc(Cl)cc1 | 14.11 | 6.05 | -28.72
COc1ccc(-c2cc3c4nn(CC(=O)Nc5cccc(C)c5)c(=O)n4ccn3n2)cc1 | 3.49 | 3.36 | -17.04
O=C(Cn1nc2ccc(SCc3ccc(Cl)cc3)nn2c1=O)Nc1ccccc1C(F)(F)F | 7.36 | 1.76 | -11.3
Cc1ccccc1Oc1nccn2c(=O)n(CC(=O)Nc3ccc(C(C)C)cc3)nc12 | 6.08 | 37.73 | -9.72
COc1ccc(-c2nc(CSc3nc4ccccc4n4c(C(C)C)nnc34)c(C)o2)cc1 | 4.67 | 2.32 | -16.11
Cc1cccc(NC(=O)Cn2nc3ccc(SC(C)(C)C)nn3c2=O)c1 | 5.1 | 1.46 | -8.45
Cc1ccccc1Nc1cc(C)n2c(=O)n(CCOc3ccc(F)cc3)nc2n1 | 9.7 | -1.22 | -5.27
O=C(Cn1nc2ccc(C(=O)NCc3ccccc3)cn2c1=O)Nc1ccc2c(c1)OCO2 | 7.16 | 3.87 | -36.87
CCOc1ccc(C(=O)CSc2nnc3c(=O)n(-c4ccc(C)c(C)c4)ccn23)cc1 | 1.39 | 10.64 | -7.55
CCOc1ccc(-n2ccn3c(SCC(=O)Nc4ccc(CC)cc4)nnc3c2=O)cc1 | 16.87 | 2.31 | -18.11
Cc1ccccc1Oc1nc2ccccc2n2c(=O)n(CC(=O)NCc3ccc4c(c3)OCO4)nc12 | 17.68 | 19.82 | -16.39
CCOC(=O)c1ccc(NC(=O)CSc2nc3ccccc3n3c(C(C)C)nnc23)cc1 | 8.56 | -0.16 | -11.29
COc1ccccc1CNC(=O)Cn1nc2c(SCc3ccc(Cl)cc3)nccn2c1=O | 9.05 | 2.3 | -6.8
Cc1ccc(C)c(NC(=O)Cn2nc3c(Sc4ccccc4)nccn3c2=O)c1 | 3.53 | 1.24 | -8.99
Cc1ccc(CN(c2ccc(C(C)C)cc2)S(=O)(=O)c2cccn3c(C)nnc23)cc1 | 0.92 | 1.03 | -9.63
CCc1ccc(NC(=O)Cn2nc3ccc(SC(C)(C)C)nn3c2=O)cc1 | 14.6 | 4.19 | -17.5
O=C(Cn1nc2c3sc(N4CCCC4)nc3ncn2c1=O)Nc1ccc(F)c(Cl)c1 | 20.21 | 4.41 | -11.29
CCc1ccc(NC(=O)Cn2nc3cc(C)nc(Nc4ccc(F)c(C)c4)n3c2=O)cc1 | 8.35 | 8.83 | -9.39
Cc1nnc2ccc(S(=O)(=O)N(Cc3ccccc3F)c3ccc(F)cc3)cn12 | 5.62 | 1.21 | -9.05
